Hits are enriched below; roughly 2.8% of the tested compounds scored in any of these assays.
SENP6 inh: SENP6 protease inhibitors, primary screen, biochemical, luminescence, uHTS | Recombinant SENP6 catalytic domain, aminoluciferin luminescence | inhibition, % at 10 µM | hit rate 1.8% among 330,000 | AID 2599, 2010;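 active = inhibition above about 50% at the single tested dose, limit read from the data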
Target sequence (Q9GZR1 628-1112 limits assumed): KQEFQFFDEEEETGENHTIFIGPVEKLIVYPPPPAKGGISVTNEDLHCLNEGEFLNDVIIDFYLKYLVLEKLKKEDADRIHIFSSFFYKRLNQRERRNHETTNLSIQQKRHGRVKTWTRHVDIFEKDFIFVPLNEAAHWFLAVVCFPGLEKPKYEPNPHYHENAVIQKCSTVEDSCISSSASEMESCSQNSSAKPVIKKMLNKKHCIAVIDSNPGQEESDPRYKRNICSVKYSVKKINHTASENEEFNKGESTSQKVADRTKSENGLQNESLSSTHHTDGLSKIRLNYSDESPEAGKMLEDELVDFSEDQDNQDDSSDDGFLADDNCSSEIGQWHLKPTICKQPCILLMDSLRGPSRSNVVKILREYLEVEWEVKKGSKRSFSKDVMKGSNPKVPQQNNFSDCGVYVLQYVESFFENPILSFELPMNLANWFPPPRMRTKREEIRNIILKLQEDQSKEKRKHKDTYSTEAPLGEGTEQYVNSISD
SENP8 block-1: SENP8 protease inhibitors, primary screen, biochemical, luminescence | inhibition, % at 10 µM | purified SENP8, Z-RLRGG-aminoluciferin cleavage | Sentrin-specific protease 8 (Homo sapiens), Q96LD8 | AID 2540, 2010 | hit rate 1.2% among 330,000; in the data active = inhibition above about 50%
HSP90 inh: HSP90 inhibitors, primary screen, cell lysate, luminescence | hit rate 0.91% among 290,000 | AID 1789, 2009 | inhibition, % at 5.6 µM | Rabbit reticulocyte lysate, luciferase refolding luminescence, 3 h | Heat shock protein HSP 90 (rabbit reticulocyte lysate; luciferase refolding);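 active = inhibition above the screen-wide mean plus 3 SD, computed separately per campaign, cut at about 16% in these data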;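 also: inhibitors lower the luminescence because luciferase stays unfolded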
SENP8 block-2: human SENP8 protease inhibitors, primary screen, biochemical, fluorescence, Nedd8 protein substrate, uHTS; inhibition, % at 20 µM; recombinant SENP8; Sentrin-specific protease 8 (Homo sapiens), Q96LD8; AID 602440, 2012; hit rate 0.64% among 360,000; in the data active = inhibition mostly above about 40%, no sharp cut-off; inactive = mostly below about 27%
SENP7 block: SENP7 protease inhibitors, primary screen, biochemical, luminescence, uHTS; inhibition, % at 5 µM; hit rate 1.5% among 330,000; AID 434973, 2010; recombinant SENP7, Z-RLRGG-aminoluciferin luminescence, 40 min; Sentrin-specific protease 7 (Homo sapiens), Q9BQF6;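 active = inhibition above about 50% at the single test dose, limit read from the data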
SENP8 inh conf: human SENP8 protease inhibitors, confirmation, biochemical, Nedd8 protein substrate, single concentration. inhibition, % at 25 µM. shares compounds with SENP8 block-2. purified SENP8, Nedd8-AMC/pro-Nedd8 cleavage fluorescence, 30 min. hit rate 15% among 1,400; in the data active = inhibition mostly above about 39%, no sharp cut-off; inactive = mostly below about 34%
Numbers stand for hits; i = inactive; nt = no result shown; ! = a repeat was not active.

SMILES | SENP6 inh | SENP8 block-1 | HSP90 inh | SENP8 block-2 | SENP7 block | SENP8 inh conf
[O-]/C(=C(\C(=S)Nc1cccc2ccccc12)[n+]1ccccc1)c1ccc(OC(F)F)cc1 | nt | nt | i | i | nt | nt
CCOC(=O)c1nn(-c2ccccc2C)c(=O)c2c(N)scc12 | i | i | i | 47 | i | i
Nc1scc2c(C(=O)O)nn(-c3ccccc3)c(=O)c12 | i | i | nt | 40 | i | i
CC(=O)Nc1ccc(S(=O)(=O)NC(C)C(=O)NC(C)c2ccccc2)cc1 (stereo not given) | i | i | i | i | i | nt
O=c1c2ccccc2nc(-c2ccc(Br)cc2)n1Cc1ccccc1 | i | i | i | i | i | nt
COC(=O)C1C(OC)=CC(=O)C2CCCCC21 (stereo not given) | nt | nt | nt | i | nt | nt
CCNC(=O)O/N=C1\CCCCC1c1ccc([N+](=O)[O-])cc1[N+](=O)[O-] (stereo not given) | i | i | i | 41 | i | 48
Cc1ccc(S(=O)(=O)Oc2cccc(/C=N/n3cnnc3)c2)cc1 | i | i | i | i | i | nt
Cc1nn(-c2ccccc2)c2sc(C(=O)O)cc12 | i | i | i | i | i | nt
CC(=O)N1CCN(C(=O)CCC(=O)O)CC1 | i | i | i | 54 | i | i
CCOc1ccc(OCCSc2nc3ccccc3o2)cc1 | i | i | i | 47 | i | i
CCCCCC(=O)Nc1nc(C)c(-c2csc(Nc3ccccc3OC)n2)s1 | i | i | i | i | i | nt
NC(=O)c1ccc(NC(=O)COC(=O)c2c[nH]c3ccccc23)cc1 | i | i | nt | i | i | nt
Cc1nc(N)nc(N)c1-c1ccc(Cl)c(Cl)c1 | nt | nt | nt | i | nt | nt
COc1cc(NC(=O)C2CCCCN2)ccc1OCC(C)C (stereo not given) | i | i | i | 27 | i | i
O=C(Oc1c(Cl)cc(Cl)c2ccccc12)N1CCCC1 | i | i | i | i | i | nt
COc1cc(=O)n(C)c2c(O)cccc12 | i | i | i | 56 | i | i
CCOc1cc(C(=O)Nc2cc(C)on2)cc(OCC)c1OCC | i | i | i | i | i | nt
CC(C)Cc1nnc(NC(=O)CCC(=O)NCc2ccccc2Cl)s1 | i | i | i | i | i | nt
COc1ccc2ccccc2c1C1CC(=O)N2CN(C3CCCCC3)CSC2=C1C#N (stereo not given) | i | i | i | 75 | i | i
C/C(=N/O)c1ccccn1 | i | i | i | 51 | i | i
CC1CC(C)CN(C(=O)/C(=C\c2ccccc2)c2ccccc2)C1 (stereo not given) | i | i | i | i | i | nt
CO[C@@]12[C@H](COC(N)=O)C3=C(C(=O)C(C)=C(N)C3=O)N1C[C@@H]1N[C@@H]12 | i | i | nt | i | i | nt
Cc1cc(C)n(-c2cc(N3CCN(S(=O)(=O)c4ccc(C)c(C)c4)CC3)ccc2[N+](=O)[O-])n1 | i | i | i | 44 | i | i
COc1ccccc1N1C(=O)C2C(c3ccc(F)cc3)NN(C(=O)c3ccc(C)cc3)C2C1=O (stereo not given) | i | i | i | 44 | i | i
SMILES | SENP6 inh | SENP8 block-1 | HSP90 inh | SENP8 block-2 | SENP7 block | SENP8 inh conf
Cc1cc(S(=O)(=O)N2CCCC2)ccc1OCC(=O)N1CCC(C(N)=O)CC1 | i | i | i | i | i | nt
COC(=O)C(CC(C)C)NC(=O)c1ccc([N+](=O)[O-])cc1 (stereo not given) | i | i | i | 43 | i | i
COc1ccc(NC(=O)COc2ccccc2C#N)c(S(=O)(=O)N2CCCCC2)c1 | i | i | i | i | i | nt
CCC(C)(C)C1CCC(=NNC(=S)Nc2ccccc2)CC1 (stereo not given) | i | i | i | 45 | i | i
COc1cccc(Oc2ccc(C(F)(F)F)cc2NC(=O)C2=COCCO2)c1 | i | i | i | i | i | nt
CC(=O)Nc1ccc(C(=O)O)cc1 | i | i | nt | 46 | i | i
Cc1nnc2n(-c3ccccc3)c(=O)c3ccccc3n12 | i | i | nt | 41 | i | i
COC(=O)CCCC1=CC2=C(c3ccccc3)C(=O)C(C)(OC(=O)C3CCCC3)C(=O)C2=CN1CCCCO (stereo not given) | i | i | nt | 48 | i | 66
COC(=O)CCCC1=CC2=CC(=O)C(C)(OC(=O)c3cccs3)C(=O)C2=CN1C1CC1 (stereo not given) | i | i | nt | 41 | i | 63
C[C@@H](OC(=O)c1[nH]cnc1C(=O)N1CCc2ccccc2C1)c1ccccc1 | i | i | nt | 52 | i | 86
COC(=O)Nc1ccc(S(=O)(=O)NC2CCS(=O)(=O)C2)cc1 (stereo not given) | i | i | i | 45 | i | i
CCOC(=O)COc1ccc(/C=C2/SC(=Nc3ccccc3)N(Cc3cccnc3)C2=O)cc1OC | i | i | i | 43 | i | i
